Reference: PubChem BioAssay (EPA / NIEHS)
Several values for one entry are separate records, joined by “and”; a condition that tells them apart may be missing. Equal values may be shown once. Results filed as inconclusive are left out. More than one record can exist for a structure, and the calls need not agree. Activity calls are given as the source filed them. Rule for the calls, unless noted: active = hit-call score of the fitted dose curve at least 0.9, where 1 is the maximum; inactive = score below 0.9.

What was measured:
[1] = biological target: Estrogen-related receptor gamma (Homo sapiens) (UniProt P62508); test: ATG_ERRg_TRANS: Attagene TRANS-FACTORIAL HepG2 Assay for human Estrogen-Related Receptor gamma (ERRg) (AID 2282977; active = hit-call score of the fitted dose curve at least 0.9, where 1 is the maximum;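 note: hits increase reporter signal over DMSO so potencies reflect activators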); details: HepG2 Attagene TRANS reporter, ERRg transactivation
In short: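 Transfect HepG2 with multiple GAL4-UAS reporter transcription units; dose chemicals 24 h; isolate RNA, reverse-transcribe with oligo(dT), PCR-amplify, label with 6-FAM, digest with HpaI; size fragments by capillary electrophoresis. DMSO serves as negative control.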

[2] = ATG_M_06_TRANS: Attagene TRANS-FACTORIAL HepG2 Assay for M06 Transcription Factor (Internal Marker) (AID 2282983; active = hit-call score of the fitted dose curve at least 0.9, where 1 is the maximum); details: HepG2 Attagene TRANS M06 internal marker reporter
In short: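 After a 24 h chemical treatment of transfected HepG2, RNA underwent DNase I treatment, reverse transcription and reporter-specific PCR; labelled, HpaI-digested products were sized by capillary electrophoresis. Signal increase relative to DMSO defined activity.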

[3] = ATG_M_32_TRANS: Attagene TRANS-FACTORIAL HepG2 Assay for M32 Transcription Factor (Internal Marker) (AID 2282984; active = hit-call score of the fitted dose curve at least 0.9, where 1 is the maximum;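 note: transcript level of a background control reporter unit measured by RT-PCR and capillary electrophoresis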); details: HepG2 Attagene TRANS M32 internal marker reporter
In short: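 Measures reporter mRNA induction in human HepG2 liver cells after 24 h chemical treatment. Transcripts from transiently transfected GAL4-UAS reporter units are amplified, fluorescently labelled and sized by capillary electrophoresis; gain of signal relative to DMSO.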

[4] = biological target: Transcriptional activator Myb (Homo sapiens) (UniProt P10242); test: ATG_Myb_CIS: Attagene CIS-FACTORIAL HepG2 Assay for human Myeloblastosis (Myb) Proto-Oncogene Transcription Factor (AID 2282986); details: HepG2 Attagene CIS-FACTORIAL Myb reporter transcription; actives raise or lower the signal
In short: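 After 24 h of compound dosing, total RNA from transfected HepG2 cells is reverse-transcribed and the reporter sequences amplified, labeled and separated by capillary electrophoresis. Values come from bidirectional fitting against DMSO.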

[5] = biological target: Nuclear respiratory factor 1 (Homo sapiens) (UniProt Q16656); test: ATG_NRF1_CIS: Attagene CIS-FACTORIAL HepG2 Assay for human Nuclear Respiratory Factor 1 (NRF1) Orphan Gene (AID 2282987); details: HepG2 NRF1 cis-element reporter, Attagene multiplex; actives raise or lower the signal
In short: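 Measured: fluorescent reporter-specific RT-PCR products from transfected HepG2 cells, separated by capillary electrophoresis. Exposure lasted 24 h. Analysis used bidirectional curve fitting with DMSO as negative control.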

[6] = ATG_NFI_CIS: Attagene CIS-FACTORIAL HepG2 Assay for human Nuclear Factor I (NFI) (AID 2282989); details: HepG2 cis-regulatory reporter, NFI response element transcription; actives raise or lower the signal
In short: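 Cells: human liver HepG2, transiently transfected with promoter-regulated reporter transcription units. Exposure 24 h. Detection: fluorescent RT-PCR products separated by capillary electrophoresis, normalised to DMSO negative control.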

[7] = biological target: Myc proto-oncogene protein (Homo sapiens) (UniProt P01106); test: ATG_Myc_CIS: Attagene CIS-FACTORIAL HepG2 Assay for human Myelocytomatosis (Myc) Proto-Oncogene Transcription Factor (AID 2282990); details: HepG2, Attagene cis-reporter transcription factor activity; actives raise or lower the signal
In short: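 HepG2, transient MRTU transfection (cis promoters, endogenous TFs); 24 h dosing; TriZol RNA → oligo(dT) RT → PCR → 6-FAM primer extension → HpaI cut → CE. Bidirectional fit vs DMSO.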

[8] = ATG_NF_kB_CIS: Attagene CIS-FACTORIAL HepG2 Assay for human Nuclear Factor Kappa B (NF-kB) (AID 2282991); details: HepG2 Attagene cis-factorial NF-kB reporter mRNA; actives raise or lower the signal
In short: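 Fluorescence of labelled RT-PCR products separated by capillary electrophoresis gives reporter mRNA levels from transfected HepG2 cells exposed 24 h; values are fitted in both directions relative to DMSO.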

[9] = ATG_NRF2_ARE_CIS: Attagene CIS-FACTORIAL HepG2 Assay for human Nuclear Factor Erythroid 2 Related Factor 2 (NFR2) response to Antioxidant Response Elements (ARE) (AID 2282992); details: HepG2 Attagene ARE/NRF2 reporter, transcription factor activity; actives raise or lower the signal
In short: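 Cis-factorial assay: transfected HepG2 reporter library, 24 h dosing, mRNA readout via RT-PCR/CE; DMSO-referenced bidirectional analysis.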

[10] = biological target: Glucocorticoid receptor (Homo sapiens) (UniProt P04150); test: ATG_GR_TRANS: Attagene TRANS-FACTORIAL HepG2 Assay for human Glucocorticoid Receptor (GR) (AID 2282978; active = hit-call score of the fitted dose curve at least 0.9, where 1 is the maximum;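 note: activators score as hits since higher reporter transcript over DMSO is fitted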); details: HepG2 Attagene TRANS GR reporter, mRNA transcription
In short: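 After 24 h incubation with test chemical, transfected HepG2 cells were lysed for RNA; reporter cDNA was amplified, FAM-labelled, HpaI-digested and sized on a capillary analyser. Signal gain relative to DMSO was scored.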

[11] = biological target: Bile acid receptor (Homo sapiens) (UniProt Q96RI1); test: ATG_FXR_TRANS: Attagene TRANS-FACTORIAL HepG2 Assay for Farnesoid X Receptor (FXR) (AID 2282979; active = hit-call score of the fitted dose curve at least 0.9, where 1 is the maximum;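 note: hits raise reporter mRNA above DMSO so AC50 marks FXR activation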); details: HepG2 Attagene TRANS FXR-GAL4 reporter transcription
In short: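 Read-out: fluorescent reporter transcripts quantified by capillary electrophoresis after RT-PCR of total RNA. Source cells were HepG2 transiently carrying chimeric NR-GAL4 plus GAL4-UAS reporter units, dosed 24 h. Activity fitted upward relative to DMSO baseline.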

[12] = biological target: Oxysterols receptor LXR-alpha (Homo sapiens) (UniProt Q13133); test: ATG_LXRa_TRANS: Attagene TRANS-FACTORIAL HepG2 Assay for human Liver X Receptor alpha (LXRa) (AID 2282980; active = hit-call score of the fitted dose curve at least 0.9, where 1 is the maximum); details: HepG2 Attagene TRANS reporter, LXRa transactivation
In short: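 Read-out: reporter transcript levels by RT-PCR plus capillary electrophoresis, fluorescence intensity. Transiently transfected HepG2, exogenous NR-GAL4 chimera, GAL4-UAS reporters; 24 h compound exposure. Activity = increase over DMSO negative control.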

[13] = biological target: Oxysterols receptor LXR-beta (Homo sapiens) (UniProt P55055); test: ATG_LXRb_TRANS: Attagene TRANS-FACTORIAL HepG2 Assay for human Liver X Receptor beta (LXRb) (AID 2282981; active = hit-call score of the fitted dose curve at least 0.9, where 1 is the maximum); details: HepG2 Attagene TRANS GAL4-LXRb reporter, mRNA
In short: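 Transient transfection HepG2 (multiplexed RTUs, GAL4-UAS); NR-Gal4 chimera; 24 h exposure; RNA → RT-PCR → 6-FAM primer extension → HpaI → CE; increase vs DMSO.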

[14] = biological target: Hepatocyte nuclear factor 4-alpha (Homo sapiens) (UniProt P41235); test: ATG_HNF4a_TRANS: Attagene TRANS-FACTORIAL HepG2 Assay for human Hepatocyte Nuclear Factor 4 alpha (HNF4a) (AID 2282982; active = hit-call score of the fitted dose curve at least 0.9, where 1 is the maximum); details: HepG2 HNF4a transactivation reporter, mRNA readout
In short: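 Readout is fluorescent reporter-transcript fragments resolved by capillary electrophoresis after RT-PCR from HepG2 cells dosed for 24 h. Cells carried transfected GAL4-UAS reporter constructs measuring exogenous NR-GAL4 chimera activity; DMSO served as baseline.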

[15] = biological target: Nuclear receptor subfamily 4 group A member 2 (Homo sapiens) (UniProt P43354); test: ATG_NURR1_TRANS: Attagene TRANS-FACTORIAL HepG2 Assay for human Nuclear Receptor Related Protein 1 (NURR1) (AID 2282985; active = hit-call score of the fitted dose curve at least 0.9, where 1 is the maximum); details: HepG2 Attagene TRANS reporter, mRNA readout
In short: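 Transient transfection of HepG2, human liver cells, with multiple GAL4-UAS reporter transcription units. Cells dosed 24 h, RNA isolated, reverse-transcribed, PCR-amplified, FAM-labelled, HpaI-digested, sized by capillary electrophoresis. DMSO served as negative control.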

[16] = ATG_Oct_MLP_CIS: Attagene CIS-FACTORIAL HepG2 Assay for human Octamer-Binding Transcription Factor (Oct) (AID 2282993); details: HepG2 Attagene cis-factorial Oct reporter, mRNA; actives raise or lower the signal
In short: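 HepG2, transient MRTU transfection, cis promoter elements; 24 h dosing; RT-PCR/CE fluorescence read-out of reporter mRNA; fit both directions vs DMSO.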

[17] = biological target: Cellular tumor antigen p53 (Homo sapiens) (UniProt P04637); test: ATG_p53_CIS: Attagene CIS-FACTORIAL HepG2 Assay for human p53 Transcription Factor (AID 2282994); details: HepG2 p53 cis-element reporter, Attagene mRNA; actives raise or lower the signal
In short: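 Using HepG2 hepatoma cells carrying cis-acting multiplexed reporters, mRNA induction is detected after a 24 h exposure. Gain- and loss-of-signal responses are fitted relative to DMSO-treated cells.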

[18] = BSK_3C_TissueFactor: BioMAP Diversity Plus: 3C Assay for Tissue Factor Biomarker Activity (AID 2282997); details: BioMAP 3C HUVEC, tissue factor biomarker readout; actives raise or lower the signal
In short: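 Human vascular primary cells (umbilical vein endothelium) received test chemical; Tissue Factor was determined by ELISA at 24 h, and both gain and loss of signal versus DMSO were fitted.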

[19] = BSK_3C_uPAR: BioMAP Diversity Plus: 3C Assay for Urokinase-type plasminogen activator receptor (uPAR) Biomarker Activity (AID 2282998); details: BioMAP 3C HUVEC, uPAR biomarker ELISA; actives raise or lower the signal
In short: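 A multiplexed primary-cell system built on human umbilical vein endothelium was used, with chemical present for 24 h before reading. Cell-surface uPAR was detected by ELISA; signal change in either direction counted against DMSO.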

[20] = BSK_3C_VCAM1: BioMAP Diversity Plus: 3C Assay for Vascular cell adhesion molecule 1 (VCAM1) Biomarker Activity (AID 2282999); details: BioMAP 3C HUVEC, VCAM1 ELISA, cytokine-stimulated; actives raise or lower the signal
In short: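 Endothelial cells from human umbilical vein are treated with test chemical. At 24 h, VCAM-1 is measured by ELISA, and responses in either direction are fitted relative to DMSO.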

Chain of Hepatocyte nuclear factor 4-alpha (Homo sapiens) (P41235 whole entry, looked up, the tested form may be a part): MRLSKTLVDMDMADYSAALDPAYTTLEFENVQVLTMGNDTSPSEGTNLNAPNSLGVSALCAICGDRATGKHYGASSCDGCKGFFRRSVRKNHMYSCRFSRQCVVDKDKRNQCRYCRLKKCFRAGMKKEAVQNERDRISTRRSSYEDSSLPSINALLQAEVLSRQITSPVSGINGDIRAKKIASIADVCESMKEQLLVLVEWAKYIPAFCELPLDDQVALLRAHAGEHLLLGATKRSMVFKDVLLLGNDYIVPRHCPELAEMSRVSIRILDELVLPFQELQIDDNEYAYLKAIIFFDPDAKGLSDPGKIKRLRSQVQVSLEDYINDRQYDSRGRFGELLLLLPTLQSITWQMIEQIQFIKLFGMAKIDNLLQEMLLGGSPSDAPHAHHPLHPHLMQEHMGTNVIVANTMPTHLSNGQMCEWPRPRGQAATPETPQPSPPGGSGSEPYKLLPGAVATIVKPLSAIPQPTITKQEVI
Chain of Oxysterols receptor LXR-alpha (Homo sapiens) (Q13133 whole entry, looked up, the tested form may be a part): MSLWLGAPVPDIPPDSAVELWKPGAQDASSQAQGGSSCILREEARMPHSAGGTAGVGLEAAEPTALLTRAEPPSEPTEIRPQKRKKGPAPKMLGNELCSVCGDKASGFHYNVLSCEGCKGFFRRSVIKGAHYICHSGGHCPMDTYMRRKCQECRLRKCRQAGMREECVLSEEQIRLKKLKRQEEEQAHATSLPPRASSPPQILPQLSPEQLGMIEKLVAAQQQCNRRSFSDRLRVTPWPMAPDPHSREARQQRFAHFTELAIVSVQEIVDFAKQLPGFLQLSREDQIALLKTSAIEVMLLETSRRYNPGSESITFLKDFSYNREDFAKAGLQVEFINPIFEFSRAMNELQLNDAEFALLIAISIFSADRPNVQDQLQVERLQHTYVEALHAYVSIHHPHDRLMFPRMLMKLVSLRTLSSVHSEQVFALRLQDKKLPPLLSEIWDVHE
Chain of Myc proto-oncogene protein (Homo sapiens) (P01106 whole entry, looked up): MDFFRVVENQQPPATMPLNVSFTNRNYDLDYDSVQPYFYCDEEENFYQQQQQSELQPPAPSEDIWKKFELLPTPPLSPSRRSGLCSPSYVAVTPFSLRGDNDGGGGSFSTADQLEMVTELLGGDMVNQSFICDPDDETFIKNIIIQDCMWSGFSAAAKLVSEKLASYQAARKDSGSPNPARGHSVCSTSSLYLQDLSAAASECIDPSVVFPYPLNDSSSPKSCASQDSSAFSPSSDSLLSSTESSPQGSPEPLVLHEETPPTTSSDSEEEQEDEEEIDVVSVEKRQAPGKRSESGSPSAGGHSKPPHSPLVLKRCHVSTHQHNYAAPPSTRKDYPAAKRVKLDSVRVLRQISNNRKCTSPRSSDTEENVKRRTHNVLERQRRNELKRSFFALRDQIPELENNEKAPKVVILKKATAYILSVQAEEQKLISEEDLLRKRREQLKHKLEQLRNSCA
Chain of Cellular tumor antigen p53 (Homo sapiens) (P04637 whole entry, looked up): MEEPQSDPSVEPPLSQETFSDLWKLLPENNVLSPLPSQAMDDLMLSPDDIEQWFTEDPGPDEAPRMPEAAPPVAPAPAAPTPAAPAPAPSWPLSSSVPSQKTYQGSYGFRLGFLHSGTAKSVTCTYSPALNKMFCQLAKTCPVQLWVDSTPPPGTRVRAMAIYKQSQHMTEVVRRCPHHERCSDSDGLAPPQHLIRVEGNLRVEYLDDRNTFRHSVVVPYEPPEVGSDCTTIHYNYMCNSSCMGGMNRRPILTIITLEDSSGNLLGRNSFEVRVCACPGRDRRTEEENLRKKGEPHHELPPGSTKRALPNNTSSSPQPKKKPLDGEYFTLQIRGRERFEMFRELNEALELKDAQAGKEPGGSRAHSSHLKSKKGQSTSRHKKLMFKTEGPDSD
Chain of Nuclear receptor subfamily 4 group A member 2 (Homo sapiens) (P43354 whole entry, looked up, the tested form may be a part): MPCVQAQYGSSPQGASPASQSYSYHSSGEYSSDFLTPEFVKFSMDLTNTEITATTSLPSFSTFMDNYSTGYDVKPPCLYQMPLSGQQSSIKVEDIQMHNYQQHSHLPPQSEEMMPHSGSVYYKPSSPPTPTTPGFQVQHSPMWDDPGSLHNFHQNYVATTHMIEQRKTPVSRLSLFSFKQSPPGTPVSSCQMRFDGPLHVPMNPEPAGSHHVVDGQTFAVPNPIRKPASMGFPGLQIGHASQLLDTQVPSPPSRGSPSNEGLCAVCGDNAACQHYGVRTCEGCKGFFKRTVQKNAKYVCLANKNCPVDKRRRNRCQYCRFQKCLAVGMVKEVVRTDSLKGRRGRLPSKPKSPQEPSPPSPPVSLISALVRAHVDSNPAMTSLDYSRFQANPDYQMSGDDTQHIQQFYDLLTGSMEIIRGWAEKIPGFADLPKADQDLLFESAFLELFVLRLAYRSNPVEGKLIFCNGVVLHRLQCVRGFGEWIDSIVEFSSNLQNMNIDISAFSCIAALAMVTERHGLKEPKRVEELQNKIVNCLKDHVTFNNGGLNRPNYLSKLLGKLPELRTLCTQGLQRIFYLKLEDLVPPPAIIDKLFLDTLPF
Chain of Nuclear respiratory factor 1 (Homo sapiens) (Q16656 whole entry, looked up): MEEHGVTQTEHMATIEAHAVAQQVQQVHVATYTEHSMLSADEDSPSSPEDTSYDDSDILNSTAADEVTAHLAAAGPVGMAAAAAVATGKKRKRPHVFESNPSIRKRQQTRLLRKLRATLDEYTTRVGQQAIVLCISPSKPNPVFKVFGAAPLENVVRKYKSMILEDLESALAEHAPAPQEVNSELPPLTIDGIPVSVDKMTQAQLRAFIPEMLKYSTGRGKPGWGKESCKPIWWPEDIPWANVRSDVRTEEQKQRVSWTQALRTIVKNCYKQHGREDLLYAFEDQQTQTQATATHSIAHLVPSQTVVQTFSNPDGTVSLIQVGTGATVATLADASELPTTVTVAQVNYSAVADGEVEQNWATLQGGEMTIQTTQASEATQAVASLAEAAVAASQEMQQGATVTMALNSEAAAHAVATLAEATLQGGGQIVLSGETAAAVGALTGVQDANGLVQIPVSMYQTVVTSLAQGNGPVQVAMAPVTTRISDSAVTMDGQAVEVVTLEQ
Chain of Glucocorticoid receptor (Homo sapiens) (P04150 whole entry, looked up): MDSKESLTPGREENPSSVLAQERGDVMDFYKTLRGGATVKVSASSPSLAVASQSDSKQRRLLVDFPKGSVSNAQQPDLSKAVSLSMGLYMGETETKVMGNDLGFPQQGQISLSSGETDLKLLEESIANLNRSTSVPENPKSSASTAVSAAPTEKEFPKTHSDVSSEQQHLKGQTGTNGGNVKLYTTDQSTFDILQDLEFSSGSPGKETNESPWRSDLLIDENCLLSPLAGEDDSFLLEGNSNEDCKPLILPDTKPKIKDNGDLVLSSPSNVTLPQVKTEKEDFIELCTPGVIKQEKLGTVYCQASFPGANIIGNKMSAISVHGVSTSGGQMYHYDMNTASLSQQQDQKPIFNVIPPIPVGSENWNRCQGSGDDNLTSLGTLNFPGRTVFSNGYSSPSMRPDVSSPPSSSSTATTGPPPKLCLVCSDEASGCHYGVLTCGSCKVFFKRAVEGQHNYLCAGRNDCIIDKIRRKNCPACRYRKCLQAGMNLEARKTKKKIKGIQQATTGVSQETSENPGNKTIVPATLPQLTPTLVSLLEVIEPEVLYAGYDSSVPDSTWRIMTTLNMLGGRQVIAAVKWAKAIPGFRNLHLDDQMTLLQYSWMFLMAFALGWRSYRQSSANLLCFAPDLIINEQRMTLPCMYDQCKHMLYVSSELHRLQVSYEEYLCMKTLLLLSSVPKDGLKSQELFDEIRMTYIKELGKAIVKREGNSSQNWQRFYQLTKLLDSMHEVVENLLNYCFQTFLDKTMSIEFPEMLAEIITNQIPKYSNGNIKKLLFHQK
Chain of Transcriptional activator Myb (Homo sapiens) (P10242 whole entry, looked up): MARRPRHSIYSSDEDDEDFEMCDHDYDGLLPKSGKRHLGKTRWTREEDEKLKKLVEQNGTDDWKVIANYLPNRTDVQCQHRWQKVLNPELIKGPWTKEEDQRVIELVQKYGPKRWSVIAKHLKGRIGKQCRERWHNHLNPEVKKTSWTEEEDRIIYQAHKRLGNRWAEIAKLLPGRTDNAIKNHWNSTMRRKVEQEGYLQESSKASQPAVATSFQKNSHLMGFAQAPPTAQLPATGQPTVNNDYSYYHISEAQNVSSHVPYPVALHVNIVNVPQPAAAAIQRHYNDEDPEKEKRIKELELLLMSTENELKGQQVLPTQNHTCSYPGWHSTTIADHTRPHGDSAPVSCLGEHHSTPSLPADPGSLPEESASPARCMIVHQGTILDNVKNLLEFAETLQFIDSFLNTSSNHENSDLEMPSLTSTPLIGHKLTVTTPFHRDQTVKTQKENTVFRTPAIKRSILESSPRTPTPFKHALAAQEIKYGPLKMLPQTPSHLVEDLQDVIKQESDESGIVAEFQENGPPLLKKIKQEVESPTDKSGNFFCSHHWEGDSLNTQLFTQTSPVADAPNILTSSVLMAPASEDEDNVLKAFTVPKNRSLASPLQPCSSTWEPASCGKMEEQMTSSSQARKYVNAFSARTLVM
Chain of Oxysterols receptor LXR-beta (Homo sapiens) (P55055 whole entry, looked up, the tested form may be a part): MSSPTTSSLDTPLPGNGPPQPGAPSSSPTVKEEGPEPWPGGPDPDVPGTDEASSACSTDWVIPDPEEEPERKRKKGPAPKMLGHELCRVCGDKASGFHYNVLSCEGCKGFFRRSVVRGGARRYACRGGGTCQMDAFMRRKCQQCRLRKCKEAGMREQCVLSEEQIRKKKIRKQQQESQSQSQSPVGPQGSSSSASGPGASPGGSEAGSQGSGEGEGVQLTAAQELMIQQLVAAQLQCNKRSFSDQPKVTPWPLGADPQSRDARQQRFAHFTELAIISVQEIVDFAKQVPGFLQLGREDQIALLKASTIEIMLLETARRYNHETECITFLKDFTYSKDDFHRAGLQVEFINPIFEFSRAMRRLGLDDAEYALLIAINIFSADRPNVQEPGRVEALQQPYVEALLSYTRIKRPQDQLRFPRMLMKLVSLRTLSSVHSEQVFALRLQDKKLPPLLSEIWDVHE

C=C(C)C(=O)OCCOCCOC(=O)C(=C)C
outcome [1]: inactive
outcome [2]: inactive
outcome [3]: inactive
outcome [4]: inactive
outcome [5]: inactive
outcome [6]: inactive
outcome [7]: inactive
outcome [8]: inactive
outcome [9]: inactive

CCCCCCOC(C)=O
outcome [10]: inactive
outcome [11]: inactive
outcome [12]: inactive
outcome [13]: inactive
outcome [14]: inactive
outcome [2]: inactive
outcome [3]: inactive
outcome [15]: inactive
outcome [4]: inactive
outcome [5]: inactive
outcome [6]: inactive
outcome [7]: inactive
outcome [9]: inactive
outcome [16]: inactive
outcome [17]: inactive

CC/C(=C(\c1ccccc1)c1ccc(OCCN(C)C)cc1)c1ccccc1
outcome [10]: inactive
outcome [12]: inactive
outcome [14]: inactive
outcome [2]: inactive
outcome [3]: inactive
outcome [15]: inactive
outcome [4]: inactive
outcome [5]: inactive
outcome [6]: inactive
outcome [7]: inactive
AC50 [9]: 3.05 µM (active) [middle of 4 runs]
outcome [9]: inactive
outcome [17]: inactive
AC50 [18]: 11.2 µM (active) and 11.1 µM (active)
AC50 [19]: 5.43 µM (active) and 5.65 µM (active)
AC50 [20]: 9.97 µM (active) and 9.7 µM (active)

CCCOC(=O)CC
outcome [10]: inactive
outcome [12]: inactive
outcome [13]: inactive
outcome [14]: inactive
outcome [2]: inactive
outcome [3]: inactive
outcome [15]: inactive
outcome [4]: inactive
outcome [5]: inactive
outcome [6]: inactive
outcome [7]: inactive
outcome [9]: inactive
outcome [16]: inactive
